# Measured values: PubChem BioAssay (NCATS)
# Values joined by “and” are separate entries in the source; they are usually repeats but may differ in a detail not shown here. Equal entries are not always repeated. Inconclusive results are not listed. Entries that show only a call come without a potency. Active and inactive are the calls of the source. Unless noted, calls follow the shape of the dose curve; as a rule, active = well fitted curve in the direction sought with a large enough effect; inconclusive = small, poorly fitted or top-dose-only effect, or another doubt; inactive = no such curve, though single readings can be large; an effect the other way counts as inactive or inconclusive.
# Key:
# [1] = target: Peroxisome proliferator-activated receptor delta (Homo sapiens) (UniProt Q03181); assay: qHTS assay for small molecule antagonists of peroxisome proliferator-activated receptor delta signaling (AID 588535; active = well fitted inhibition curve with a large enough effect in the signal ratio, with a control signal flat, not every such curve was filed as active; the % refers to the signal ratio)
# Sequence of Peroxisome proliferator-activated receptor delta (Homo sapiens) (Q03181 whole entry, looked up): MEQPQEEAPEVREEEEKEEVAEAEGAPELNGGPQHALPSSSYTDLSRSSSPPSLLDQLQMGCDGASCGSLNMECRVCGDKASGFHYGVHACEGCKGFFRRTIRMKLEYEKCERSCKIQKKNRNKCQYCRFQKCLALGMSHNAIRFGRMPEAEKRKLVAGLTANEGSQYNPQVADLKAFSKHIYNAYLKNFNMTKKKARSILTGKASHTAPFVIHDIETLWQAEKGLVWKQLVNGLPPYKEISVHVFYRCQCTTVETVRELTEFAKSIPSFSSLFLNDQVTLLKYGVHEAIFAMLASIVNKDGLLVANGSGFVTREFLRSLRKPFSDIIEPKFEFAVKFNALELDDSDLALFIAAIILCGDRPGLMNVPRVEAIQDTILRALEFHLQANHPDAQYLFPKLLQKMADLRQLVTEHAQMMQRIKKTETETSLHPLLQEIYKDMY
# Outline: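 Antagonist-mode beta-lactamase reporter (GeneBLAzer PPAR-delta-UAS-bla) in HEK293T cells, 2% charcoal/dextran FBS, 4000 cells/well. Compound titrations, 18 h at 37 C; CCF4 ratio read, IC50 and efficacy from Hill fits.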
# [2] = qHTS assay for small molecule agonists of retinoid X receptor alpha signaling (AID 588544; calls by dose curve); conditions: HEK293T RXRa-UAS-bla, beta-lactamase reporter, 18 h; 530 nm emission
# [3] = target: Retinoic acid receptor RXR-alpha (Homo sapiens) (UniProt P19793); assay: as above
# Sequence of Retinoic acid receptor RXR-alpha (Homo sapiens) (P19793 whole entry, looked up): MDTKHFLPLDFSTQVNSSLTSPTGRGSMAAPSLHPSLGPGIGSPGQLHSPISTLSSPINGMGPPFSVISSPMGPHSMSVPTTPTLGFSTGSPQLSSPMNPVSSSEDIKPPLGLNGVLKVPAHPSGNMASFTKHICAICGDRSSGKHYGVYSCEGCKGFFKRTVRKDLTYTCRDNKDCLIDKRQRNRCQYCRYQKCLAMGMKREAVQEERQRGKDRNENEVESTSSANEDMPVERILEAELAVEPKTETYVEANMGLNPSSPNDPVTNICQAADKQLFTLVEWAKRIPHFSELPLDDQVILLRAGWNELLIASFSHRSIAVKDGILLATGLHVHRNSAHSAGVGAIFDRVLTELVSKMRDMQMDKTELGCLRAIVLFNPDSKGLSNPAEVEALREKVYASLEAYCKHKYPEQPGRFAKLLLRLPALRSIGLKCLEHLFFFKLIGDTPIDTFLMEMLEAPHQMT
# [4] = target: Thyroid hormone receptor beta (Homo sapiens) (UniProt P10828); assay: qHTS assay for small molecule agonists of thyroid hormone receptor beta signaling (AID 588545; calls by dose curve)
# Sequence of Thyroid hormone receptor beta (Homo sapiens) (P10828 whole entry, looked up): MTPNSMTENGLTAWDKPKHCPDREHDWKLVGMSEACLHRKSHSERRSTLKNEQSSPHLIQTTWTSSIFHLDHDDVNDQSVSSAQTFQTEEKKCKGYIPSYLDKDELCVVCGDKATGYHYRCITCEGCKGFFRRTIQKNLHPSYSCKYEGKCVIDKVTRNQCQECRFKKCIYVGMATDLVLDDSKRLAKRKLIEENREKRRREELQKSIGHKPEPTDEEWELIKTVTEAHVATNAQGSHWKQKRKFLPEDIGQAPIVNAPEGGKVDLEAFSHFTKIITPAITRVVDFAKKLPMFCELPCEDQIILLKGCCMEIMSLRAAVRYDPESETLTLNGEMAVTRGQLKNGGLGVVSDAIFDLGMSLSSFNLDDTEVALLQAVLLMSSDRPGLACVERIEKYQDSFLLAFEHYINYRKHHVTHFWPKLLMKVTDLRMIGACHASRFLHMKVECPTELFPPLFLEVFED
# Outline: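 Beta-lactamase reporter activity under TR response element control is measured in HEK 293 cells after 18 hrs compound exposure. Signal is ratiometric CCF4 fluorescence, 460/530 nm.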
# [5] = qHTS assay for small molecule antagonists of retinoid X receptor alpha signaling (AID 588546; active = well fitted inhibition curve with a large enough effect in the signal ratio, with a control signal flat, not every such curve was filed as active; the % refers to the signal ratio;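 also: cells stimulated with 9-cis-retinoic acid as agonist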); conditions: HEK293T RXRa-UAS-bla, beta-lactamase ratio, antagonist mode; measured here: W530 green channel, cytotoxicity proxy
# Outline: (§1)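 Beta-lactamase reporter inhibition, read as CCF4 fluorescence ratio (ex 405, em 460/530 nm) after 2 h at RT. HEK293T UAS-bla cells, 2500/well, were stimulated with 9-cis-RA at 500 or 100 nM final alongside test compound for 18 h at 37 C.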
# [6] = target: Retinoic acid receptor RXR-alpha (Homo sapiens) (UniProt P19793); assay: as above; conditions: HEK293T RXRa-UAS-bla, beta-lactamase ratio, antagonist mode
# Outline: as §1
# [7] = target: Thyroid hormone receptor beta (Homo sapiens) (UniProt P10828); assay: qHTS assay for small molecule antagonists of thyroid hormone receptor beta signaling (AID 588547; active = well fitted inhibition curve with a large enough effect in the signal ratio, with a control signal flat, not every such curve was filed as active; the % refers to the signal ratio;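 also: cells stimulated with 0.4 nM T3 agonist during compound exposure; series mostly up to about 77 µM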); conditions: TR-UAS-bla HEK293, beta-lactamase ratio, antagonist mode, 18 h
# Outline: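 TR-UAS-bla GripTite HEK293 cells in 2% charcoal/dextran FBS medium; compounds 0.59 nM to 92 uM with T3 at 0.4nM final, 18 h at 37 C. Beta-lactamase read by CCF4 fluorescence (460/530 nm); Hill fits gave IC50 and efficacy.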
# [8] = target: Voltage-gated inwardly rectifying potassium channel KCNH2 (Homo sapiens) (UniProt Q12809); assay: qHTS Assay for Small Molecule Inhibitors of the Human hERG Channel Activity (AID 588834);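 also: lower thallium flux fluorescence means stronger hERG block; nearly all actives have a fitted effect of over 50% in size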; also: potency is read from the fitted curve at half-maximal effect
# Sequence of Voltage-gated inwardly rectifying potassium channel KCNH2 (Homo sapiens) (Q12809 whole entry, looked up): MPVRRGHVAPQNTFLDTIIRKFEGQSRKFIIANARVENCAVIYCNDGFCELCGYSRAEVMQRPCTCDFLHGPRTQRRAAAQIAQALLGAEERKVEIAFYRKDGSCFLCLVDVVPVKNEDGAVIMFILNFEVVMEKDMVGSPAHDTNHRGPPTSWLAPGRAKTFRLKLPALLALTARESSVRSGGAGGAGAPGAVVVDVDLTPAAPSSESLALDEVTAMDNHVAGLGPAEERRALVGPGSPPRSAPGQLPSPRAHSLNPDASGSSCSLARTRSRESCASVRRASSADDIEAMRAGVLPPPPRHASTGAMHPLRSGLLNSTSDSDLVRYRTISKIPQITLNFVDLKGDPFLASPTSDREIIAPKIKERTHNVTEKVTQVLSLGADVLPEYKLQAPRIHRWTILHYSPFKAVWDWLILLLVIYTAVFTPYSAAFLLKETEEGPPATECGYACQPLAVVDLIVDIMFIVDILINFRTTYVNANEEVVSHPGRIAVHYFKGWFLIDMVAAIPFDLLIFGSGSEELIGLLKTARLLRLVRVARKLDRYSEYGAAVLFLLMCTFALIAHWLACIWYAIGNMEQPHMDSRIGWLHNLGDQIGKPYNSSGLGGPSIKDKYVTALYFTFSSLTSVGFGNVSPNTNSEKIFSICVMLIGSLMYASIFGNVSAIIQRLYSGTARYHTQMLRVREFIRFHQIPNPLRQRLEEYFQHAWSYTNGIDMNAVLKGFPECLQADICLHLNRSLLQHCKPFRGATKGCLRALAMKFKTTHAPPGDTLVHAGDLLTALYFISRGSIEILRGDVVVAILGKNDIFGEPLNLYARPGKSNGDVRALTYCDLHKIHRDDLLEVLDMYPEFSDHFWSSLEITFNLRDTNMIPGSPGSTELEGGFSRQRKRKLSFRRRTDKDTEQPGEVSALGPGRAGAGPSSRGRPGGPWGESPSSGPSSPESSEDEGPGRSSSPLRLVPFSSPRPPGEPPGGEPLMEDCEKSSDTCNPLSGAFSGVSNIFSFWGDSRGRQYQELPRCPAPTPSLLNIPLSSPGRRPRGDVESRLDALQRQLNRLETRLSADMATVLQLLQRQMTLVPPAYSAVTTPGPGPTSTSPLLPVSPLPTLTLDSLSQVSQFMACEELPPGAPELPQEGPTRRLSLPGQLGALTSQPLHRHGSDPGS
# Outline: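 Kinetic FDSS fluorescence; U2OS + hERG BacMam (~100 virus particles/cell); FluxOR Tl+ flux; ~10 min cpd; AC50 (Hill).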
# [9] = target: Luciferin 4-monooxygenase (Photinus pyralis) (UniProt P08659); assay: Biochemical firefly luciferase enzyme assay for NPC (AID 624030);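 also: purified P. pyralis luciferase at 10 nM with luciferin and ATP substrate; series mostly up to about 59 µM; nearly all actives have a fitted effect of over 70% in size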
# Sequence of Luciferin 4-monooxygenase (Photinus pyralis) (P08659 whole entry, looked up): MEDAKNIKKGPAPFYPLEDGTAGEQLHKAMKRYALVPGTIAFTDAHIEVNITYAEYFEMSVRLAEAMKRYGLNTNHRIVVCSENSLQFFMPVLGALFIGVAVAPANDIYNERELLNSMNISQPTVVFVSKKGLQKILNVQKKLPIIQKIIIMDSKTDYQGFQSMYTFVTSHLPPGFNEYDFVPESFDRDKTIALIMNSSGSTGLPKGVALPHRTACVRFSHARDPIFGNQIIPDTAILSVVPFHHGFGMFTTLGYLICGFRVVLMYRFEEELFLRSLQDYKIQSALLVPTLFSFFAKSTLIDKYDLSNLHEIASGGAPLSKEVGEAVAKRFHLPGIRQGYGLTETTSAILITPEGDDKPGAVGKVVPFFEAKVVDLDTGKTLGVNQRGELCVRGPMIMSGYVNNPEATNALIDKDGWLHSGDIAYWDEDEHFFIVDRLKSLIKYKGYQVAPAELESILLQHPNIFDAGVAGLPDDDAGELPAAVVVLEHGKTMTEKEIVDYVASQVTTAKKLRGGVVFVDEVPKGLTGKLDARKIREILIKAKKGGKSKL
# Outline: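 Purified P. pyralis luciferase at 10 nM in 50 mM Tris Acetate (final), luminescence read within 5 minutes of enzyme addition to compounds. Activity normalised to PTC124 versus DMSO; concentration-response curves classed by r2, magnitude and activity.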
# [10] = S16 Schwann cell viability assay (CellTiter-Glo assay) (AID 624031);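 also: native untransfected S16 rat Schwann cells; cellular ATP luminescence as a viability measure; series mostly up to about 58 µM; nearly all actives have a fitted effect of over 70% in size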
# Outline: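 Parental S16 cells, 24 h compound, 37 °C. ATP-luminescence viability; DMSO = 0% activity, empty wells as reference; curves classified by fit quality and efficacy.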
# [11] = target: Vitamin D3 receptor (Homo sapiens) (UniProt P11473); assay: qHTS assay for small molecule antagonists of vitamin D receptor signaling (AID 588541; calls by dose curve;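 also: receptor activated by calcitriol during compound treatment; series mostly up to about 77 µM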)
# Sequence of Vitamin D3 receptor (Homo sapiens) (P11473 whole entry, looked up): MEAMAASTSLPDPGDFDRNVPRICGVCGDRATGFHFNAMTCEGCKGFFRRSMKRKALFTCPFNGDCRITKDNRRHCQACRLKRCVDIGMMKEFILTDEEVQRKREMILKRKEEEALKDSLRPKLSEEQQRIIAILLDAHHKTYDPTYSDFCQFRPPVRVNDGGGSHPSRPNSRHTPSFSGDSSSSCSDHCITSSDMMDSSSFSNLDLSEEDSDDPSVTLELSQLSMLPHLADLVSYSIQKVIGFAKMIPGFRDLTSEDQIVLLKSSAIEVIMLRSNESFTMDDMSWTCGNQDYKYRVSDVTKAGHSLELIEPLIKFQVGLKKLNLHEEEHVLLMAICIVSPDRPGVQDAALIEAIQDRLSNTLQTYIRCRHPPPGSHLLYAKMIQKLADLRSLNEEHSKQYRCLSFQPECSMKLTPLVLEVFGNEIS
# Outline: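 VDR-UAS-bla HEK293T cells in 2% charcoal-stripped FBS were stimulated with 1-alpha,25-dihydroxyvitamin D3 (3 nM final) plus compound for 16 h at 37 C. The beta-lactamase CCF4 readout was normalized to 50 nM agonist and DMSO, and Hill fits gave IC50.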
# [12] = target: Vitamin D3 receptor (Homo sapiens) (UniProt P11473); assay: qHTS assay for small molecule agonists of vitamin D receptor signaling (AID 588543; calls by dose curve)
# Outline: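 Agonist-mode beta-lactamase reporter: HEK293T VDR-UAS-bla cells in charcoal-stripped 2% FBS, compound series 16 h 37 C, CCF4 2 h RT. EC50 from Hill fit, scaled against DMSO and 50 nM calcitriol control.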
# [13] = S16 Schwann cell PMP22 intronic element firefly luciferase assay (AID 624032); also: series mostly up to about 58 µM; nearly all actives have a fitted effect of over 30% in size
# Outline: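 Rat S16 Schwann cells stably carrying firefly luciferase driven by a PMP22 intronic element, in 10% FBS, treated 24 h at 37 C. ONE-Glo luminescence normalized to PTC124 control and DMSO (0%); curves classed by r2, magnitude and activity.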
# [14] = S16 Schwann cell PMP22 intronic element beta-lactamase assay (AID 624044; calls by dose curve; also: nearly all actives have a fitted effect of over 15% in size)
# Outline: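 Rat S16 Schwann cells with beta-Lac driven by a PMP22 intronic element, compound-treated 24 h at 37 °C. LiveBLAzer FRET B/G read: 460 nm normalized to potassium clavulanate vs DMSO; 535 nm FRET as viability; concentration-effect curves classified.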
# [15] = target: Peroxisome proliferator-activated receptor gamma (Homo sapiens) (UniProt P37231); assay: qHTS assay for small molecule antagonists of peroxisome proliferator-activated receptor gamma signaling (AID 588537; active = well fitted inhibition curve with a large enough effect in the signal ratio, with a control signal flat, not every such curve was filed as active; the % refers to the signal ratio;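 also: reporter cells co-stimulated with 50 nM rosiglitazone agonist during compound treatment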)
# Sequence of Peroxisome proliferator-activated receptor gamma (Homo sapiens) (P37231 whole entry, looked up): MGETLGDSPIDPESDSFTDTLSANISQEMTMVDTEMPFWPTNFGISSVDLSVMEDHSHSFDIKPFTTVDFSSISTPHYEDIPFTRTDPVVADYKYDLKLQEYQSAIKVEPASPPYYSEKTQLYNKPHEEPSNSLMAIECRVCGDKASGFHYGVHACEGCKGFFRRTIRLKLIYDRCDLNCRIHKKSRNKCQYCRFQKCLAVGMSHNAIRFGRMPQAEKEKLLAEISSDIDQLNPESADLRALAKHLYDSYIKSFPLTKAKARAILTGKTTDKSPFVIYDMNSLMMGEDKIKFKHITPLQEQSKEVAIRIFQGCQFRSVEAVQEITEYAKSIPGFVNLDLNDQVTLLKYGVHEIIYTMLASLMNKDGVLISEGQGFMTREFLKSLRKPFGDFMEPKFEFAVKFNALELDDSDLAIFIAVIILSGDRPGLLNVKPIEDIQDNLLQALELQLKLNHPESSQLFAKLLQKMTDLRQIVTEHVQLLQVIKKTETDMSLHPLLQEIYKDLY
# Outline: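 PPARγ-UAS-bla HEK293 cells (3000/well) in 1% charcoal/dextran-stripped FBS are treated with compound, then stimulated with 50 nM rosiglitazone for 16 h at 37 °C. Read-out is CCF4 β-lactamase fluorescence after 2 h at RT. IC50 comes from Hill fits normalised to rosiglitazone and DMSO.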
smiles,measurement,setting,value
Cc1ncc([N+](=O)[O-])n1CCO,outcome,[1],inactive
same,max response,[2],1.6%
same,outcome,[3],inactive
same,outcome,[4],inactive
same,max response,[5],-7.09%
same,max response,[6],26.4% (inactive)
same,activity change % (negative = inhibition),[7],-13.7% (inactive)
same,Potency,[8],inactive
same,Potency,[9],inactive
same,Potency,[10],inactive
CCc1cc(C(N)=S)ccn1,outcome,[1],inactive
same,outcome,[11],inactive
same,outcome,[12],inactive
same,max response,[2],-5.67%
same,outcome,[3],inactive
same,outcome,[4],inactive
same,max response,[5],-0.783%
same,max response,[6],10.8% (inactive)
same,activity change % (negative = inhibition),[7],7% (inactive)
same,Potency,[8],inactive
same,Potency,[13],inactive
same,Potency,[14],inactive
CC(=O)CC(c1ccccc1)c1c(O)c2ccccc2oc1=O (configuration not stated),outcome,[12],inactive
same,max response,[2],2.14%
same,outcome,[3],inactive
same,max response,[5],-2.55%
same,max response,[6],8.9% (inactive)
same,activity change % (negative = inhibition),[7],9.03% (inactive)
same,Potency,[8],inactive
CCN[C@H]1C[C@H](C)S(=O)(=O)c2sc(S(N)(=O)=O)cc21,Potency,[8],inactive
O=C(O)c1cc(=O)[nH]c(=O)[nH]1,max response,[2],0.884%
same,outcome,[3],inactive
same,outcome,[4],inactive
same,max response,[5],2.15%
same,max response,[6],5.81% (inactive)
same,activity change % (negative = inhibition),[7],1.95% (inactive)
same,Potency,[8],inactive
same,Potency,[10],inactive
same,Potency,[13],inactive
S=P(N1CC1)(N1CC1)N1CC1,outcome,[1],inactive
same,Potency,[15],inactive
same,outcome,[11],inactive
same,outcome,[12],inactive
same,max response,[2],-19.8%
same,outcome,[3],inactive
same,outcome,[4],inactive
same,activity change % (negative = inhibition),[7],-0.913% (inactive)
same,Potency,[8],inactive
same,Potency,[10],inactive
same,Potency,[13],inactive
same,Potency,[14],inactive
NS(=O)(=O)c1cc2c(cc1Cl)NC(C(Cl)Cl)NS2(=O)=O (configuration not stated),Potency,[8],inactive
C[C@@H](CN1CC(=O)NC(=O)C1)N1CC(=O)NC(=O)C1,Potency,[8],inactive
NC(N)=NC(N)=NCCc1ccccc1,outcome,[1],inactive
same,Potency,[15],inactive
same,max response,[2],8.58% and 2.73%
same,outcome,[3],inactive
same,outcome,[4],inactive
same,max response,[5],0.584% and 0.821%
same,max response,[6],19.7% (inactive) and -15.5% (inactive)
same,Potency,[8],inactive
same,Potency,[9],inactive
same,Potency,[10],inactive
Cc1ccnc2c1NC(=O)c1cccnc1N2C1CC1,outcome,[1],inactive
same,outcome,[11],inactive
same,outcome,[12],inactive
same,max response,[2],12%
same,outcome,[3],inactive
same,outcome,[4],inactive
same,max response,[5],-4.35%
same,max response,[6],11.4% (inactive)
same,activity change % (negative = inhibition),[7],-3.97% (inactive)
same,Potency,[8],inactive
same,Potency,[9],inactive
same,Potency,[10],inactive
same,Potency,[13],inactive
CC[C@H](C)C(=O)O[C@H]1C[C@@H](C)C=C2C=C[C@H](C)[C@H](CC[C@@H]3C[C@@H](O)CC(=O)O3)[C@H]21,outcome,[11],inactive
same,outcome,[12],inactive
same,Potency,[9],inactive
same,Potency,[10],inactive
same,Potency,[13],inactive
same,Potency,[14],inactive
C#CCN[C@@H]1CCc2ccccc21,Potency,[8],inactive
same,Potency,[9],inactive
same,Potency,[10],inactive
O=S(=O)(c1cccc2cnccc12)N1CCCNCC1,Potency,[8],inactive
same,Potency,[9],inactive
same,Potency,[10],inactive
same,Potency,[13],inactive
CC(C)(C)NC(=O)[C@H]1CC[C@H]2[C@@H]3CC[C@H]4NC(=O)C=C[C@]4(C)[C@H]3CC[C@]12C,Potency,[8],inactive
CCOCC(O)COc1ccc(NC(=O)CC[S+](C)C)cc1 (configuration not stated),Potency,[8],inactive
same,Potency,[9],inactive
same,Potency,[10],inactive
same,Potency,[13],inactive
CO[C@@]12[C@H](COC(N)=O)C3=C(C(=O)C(C)=C(N)C3=O)N1C[C@@H]1N[C@@H]12,Potency,[8],inactive
NC(=O)c1cccnc1,Potency,[8],inactive
same,Potency,[9],inactive
same,Potency,[10],inactive
same,Potency,[13],inactive
CCCCOc1ccc(CC(=O)NO)cc1,Potency,[8],inactive
same,Potency,[9],inactive
same,Potency,[10],inactive
Nc1[nH]c(=O)ncc1F,Potency,[8],inactive
same,Potency,[9],inactive
same,Potency,[10],inactive
CN1CCN(c2c(F)cc3c(=O)c(C(=O)O)cn(CCF)c3c2F)CC1,Potency,[8],inactive
same,Potency,[9],inactive
same,Potency,[10],inactive
O=c1cc(O)c(Cl)c[nH]1,Potency,[8],inactive
same,Potency,[9],inactive
same,Potency,[10],inactive
CN1CCN(c2c(F)cc3c(=O)c(C(=O)O)cn4c3c2OCN4C)CC1,Potency,[8],inactive
same,Potency,[9],inactive
same,Potency,[10],inactive
same,Potency,[13],inactive
CCC(=O)O[C@]1(C(=O)CCl)[C@@H](C)C[C@H]2[C@@H]3CCC4=CC(=O)C=C[C@]4(C)[C@@]3(F)[C@@H](O)C[C@@]21C,Potency,[8],inactive
COc1ccc(-c2ccc3cc(C(=O)O)ccc3c2)cc1C12CC3CC(CC(C3)C1)C2,Potency,[8],inactive
same,Potency,[9],inactive
same,Potency,[10],inactive
CCc1c2c(nc3ccc(OC(=O)N4CCC(N5CCCCC5)CC4)cc13)-c1cc3c(c(=O)n1C2)COC(=O)[C@]3(O)CC,Potency,[8],inactive
same,Potency,[9],inactive
same,Potency,[10],inactive
COC(=O)Nc1nc2ccc(Sc3ccccc3)cc2[nH]1,Potency,[8],inactive
same,Potency,[9],inactive
same,Potency,[10],inactive
same,Potency,[13],inactive
O=C(O)CCn1c2c(c3ccccc31)C[C@H](NS(=O)(=O)c1ccc(F)cc1)CC2,Potency,[8],inactive
same,Potency,[9],inactive
same,Potency,[10],inactive
same,Potency,[13],inactive
CCOC(=O)c1ccc(OC(=O)CCCCCN=C(N)N)cc1,Potency,[8],inactive
same,Potency,[9],inactive
same,Potency,[10],inactive
CCOC(=O)c1ccc(C#Cc2ccc3c(c2)C(C)(C)CCS3)nc1,Potency,[8],8.91 µM (active)
same,Potency,[9],inactive
same,Potency,[10],inactive
CS(=O)(=O)c1ccc([C@@H](O)[C@@H](CO)NC(=O)C(Cl)Cl)cc1,Potency,[8],inactive
Nc1nc(N)nc(-c2cc(Cl)ccc2Cl)n1,Potency,[8],inactive
same,Potency,[9],inactive
same,Potency,[10],inactive
COC(=O)Nc1nc2ccc(C(=O)c3ccccc3)cc2[nH]1,Potency,[8],inactive
same,Potency,[9],inactive
same,Potency,[10],inactive
same,Potency,[13],inactive
COc1ccccc1OCC(O)COC(N)=O (configuration not stated),Potency,[8],inactive
CO[C@@H]1[C@@H](OC(N)=O)[C@@H](O)[C@H](Oc2ccc3c(O)c(NC(=O)c4ccc(O)c(CC=C(C)C)c4)c(=O)oc3c2C)OC1(C)C,Potency,[8],inactive
O=P(O)(O)C(O)(Cc1cccnc1)P(=O)(O)O,Potency,[8],inactive
same,Potency,[9],inactive
same,Potency,[10],inactive
CCn1cc(C(=O)O)c(=O)c2cc(F)c(N3CCNCC3)cc21,Potency,[8],inactive
same,Potency,[9],inactive
same,Potency,[10],inactive
same,Potency,[13],inactive
COc1cc(NS(=O)(=O)c2ccc(N)cc2)nc(OC)n1,Potency,[8],inactive
same,Potency,[9],inactive
same,Potency,[10],inactive
same,Potency,[13],inactive
